This is one part of a sample in which hits are shown more often than they occur.
Tg IFNy HTS: inhibitors of Toxoplasma gondii growth with IFN-gamma; Toxoplasma gondii growth in IFN-gamma-treated host cells; active compounds read low; activity change, negative = inhibition, % (test concentration not listed); 3.8% of 69,000 active; in the data active means activity change below about -70%, passing the limit was not always enough;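 further: host cells are HeLa cells infected with Toxoplasma gondii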
An asterisk follows results filed as active; ! = not confirmed by another sample.

For CN(C)C(=O)N1CCN(C)C(c2nnc3ccc(C(=O)NCCc4ccccn4)cn23)C1 (stereo not drawn) the results were Tg IFNy HTS -13.
For COc1cc(Cl)c(C)cc1NC(=O)Cn1ncc2c(N3CCN(c4ccccn4)CC3)ncnc21 the results were Tg IFNy HTS 103.
Screening CN1C(=O)C(CCC(=O)O)c2ccccc21 (stereo not drawn) returned Tg IFNy HTS 27.
`CN1CCC(Nc2ncc3ncnc(Nc4ccc(F)c(Cl)c4)c3n2)CC1` gave Tg IFNy HTS -30.
CC(C)Oc1ccc(NC(=O)c2cc(-c3cn(-c4ccccn4)cn3)n3ccccc23)cc1 was read as Tg IFNy HTS 383.
COCC12CCCOC1CCN(C(=O)CC1C=CCC1)C2 (stereo not drawn) was read as Tg IFNy HTS 28.
Cc1cc(C)n(-c2cc(Cl)ccc2-c2cncc(C(=O)N3CCCC3)n2)n1 was read as Tg IFNy HTS -3.
CCO[C@@H]1CC[C@@H]2[C@H]1OCCN2S(=O)(=O)c1c(C)nn(C)c1C was read as Tg IFNy HTS -7.
COc1cccc(-c2nc(C)c(-c3ccc(SCc4ccccc4C)nn3)s2)c1 was read as Tg IFNy HTS 1.
Screening S=C(Nc1ccccc1)Nc1nc2ccccc2s1 returned Tg IFNy HTS -41.
Cc1cc(C(=O)Nc2ccc(-c3nc(Cn4cccn4)c(C)o3)cc2)no1 was read as Tg IFNy HTS -93*.
Screening O=C1O[C@@H]2CN(Cc3cscn3)C[C@@H]2N1CCCN1CCOCC1 returned Tg IFNy HTS -48.
Screening O=C(Cn1c(=O)cc(C(=O)N2CCc3ccccc3C2)c2ccccc21)Nc1ccc(F)c(Cl)c1 returned Tg IFNy HTS -72*.
For Cc1cccc(-c2noc(-c3c(O)c4cc(C)ccc4[nH]c3=O)n2)c1 the results were Tg IFNy HTS 50.
Screening CCOc1ccc(-c2nc(Cc3noc(-c4cccnc4)n3)c(C)o2)cc1 returned Tg IFNy HTS 55.
Screening COCCN1C(=O)CCc2cc(NS(=O)(=O)c3ccccc3F)ccc21 returned Tg IFNy HTS 29.
`COc1ccc(NS(=O)(=O)c2cc3c4c(c2)CCN4C(=O)CC3)cc1` gave Tg IFNy HTS -15.
Screening CSc1ccc(C2c3[nH]c4ccccc4c3CCN2C(=O)c2cccc(Cl)c2)cc1 (stereo not drawn) returned Tg IFNy HTS -18.
For COc1ccc(CN2CCN(c3c(F)cccc3C(O)c3nccn3C)CC2)cc1 (stereo not drawn) the results were Tg IFNy HTS -3.
`CCN(CC)c1ncnc2c1cnn2CC(=O)NCc1ccc2c(c1)OCO2` gave Tg IFNy HTS -64.
`Cc1cccc(Nc2nc(C(=O)Nc3cccc(Cl)c3)nc3ccccc23)c1` gave Tg IFNy HTS 30.
Screening CN1CCN(CCC2CCCCN2C(=O)c2coc3ccccc23)CC1 (stereo not drawn) returned Tg IFNy HTS 3.
For CCc1ccc(C(=O)Nc2ccc3c(c2)CCC(=O)N3CCOC)cc1 the results were Tg IFNy HTS -74*.
For C=CCn1cnc(-c2ccccc2)c1-c1ccc2onc(C)c2c1 the results were Tg IFNy HTS -1.
Screening O=C(N1CCN(c2nc3ccccc3s2)CC1)N1c2ccccc2Sc2ccccc21 returned Tg IFNy HTS -18.
`CC(=O)Nc1nonc1-c1ccccc1` gave Tg IFNy HTS 0.
For COc1nc2c(cc1C(=O)N1CCCn3nc(C(=O)O)cc3C1)CCC2 the results were Tg IFNy HTS -2.
CCc1ccc(-c2nccn2Cc2ccc3c(c2)OCO3)nc1 was read as Tg IFNy HTS 200.
For CCOC(=O)CNc1nc(C(C)(C)C)nc2c1cnn2C the results were Tg IFNy HTS -4.
For OC[C@@]1(O)OC[C@@H](O)[C@@H](O)[C@@H]1O the results were Tg IFNy HTS 5.
For CC(C)CCN1C2(CCN(C(=O)c3ccno3)C2)c2ccccc2S1(=O)=O (stereo not drawn) the results were Tg IFNy HTS 10.
Screening COc1ccc(N2CCN(C(=O)c3cc4cccnc4n(Cc4ccc(F)cc4)c3=O)CC2)cc1 returned Tg IFNy HTS 33.
COC(=O)c1cccc(C2CC(=O)Nc3c2cnn3-c2ccccc2)n1 (stereo not drawn) was read as Tg IFNy HTS 9.
For Cc1ccc(CN2CCC3(CCCN(Cc4nccs4)C3)C2)o1 (stereo not drawn) the results were Tg IFNy HTS 102.
For c1ccc(OC[C@@H]2CO[C@@H]3CN(c4cnccn4)C[C@@H]23)cc1 the results were Tg IFNy HTS 5.
For CCC(=O)N1CCCC(c2cnc(Nc3nccs3)cn2)C1 (stereo not drawn) the results were Tg IFNy HTS -29.
CCN1c2cc(C)ccc2-n2cccc2C12CCN(C(=O)Nc1cccc(C)c1)CC2 was read as Tg IFNy HTS -59.
Screening COc1ccc(-c2nc3c(s2)CN(C(=O)Nc2ccc(C)cc2C)CC3)cc1 returned Tg IFNy HTS 53.
`CCc1ccc(NC(=O)Cn2ncc3c(N4CCCCCC4)ncnc32)cc1` gave Tg IFNy HTS -34.
O=C(CN1CCCC1c1nc(-c2ccncc2)n[nH]1)N1CCc2ccccc21 (stereo not drawn) was read as Tg IFNy HTS -3.
`CN(CC1COCCO1)c1nc(-c2cccnc2)nc2c1cnn2C` (stereo not drawn) gave Tg IFNy HTS -12.
Screening Cc1ccc(CNC(=O)C2CC3CCC2(C)CC32NC(=O)c3ccccc3N2)o1 (stereo not drawn) returned Tg IFNy HTS -3.
Screening C=CCN(Cc1cccc(OC)c1)C(=O)c1cc(-c2cnn(C)c2C)n[nH]1 returned Tg IFNy HTS 6.
Screening C[C@H]1[C@H](OC(=O)CCC(=O)O)O[C@@H]2O[C@@]3(C)CC[C@H]4[C@H](C)CC[C@@H]1[C@@]24OO3 returned Tg IFNy HTS -80*.
For CCc1ccc(C(=O)Nc2ccc(-c3nc(Cn4cc(C)cn4)c(C)o3)cc2)cc1 the results were Tg IFNy HTS 27.
`CO[C@H]1CCN(C(=O)Cc2ccccn2)[C@H]1Cc1ccncc1` gave Tg IFNy HTS 17.
`CCOc1ccc(S(=O)(=O)N2CCC3(CC2)c2cccn2-c2ccc(C)cc2N3CC)cc1` gave Tg IFNy HTS -92*.
Screening c1ccc(-n2ncnc2-c2csc(-c3ccncc3)n2)cc1 returned Tg IFNy HTS -93*.
COc1ccc(OCCNC(=O)c2cccs2)cc1 was read as Tg IFNy HTS 2.
CCCCS(=O)(=O)N1CCc2ncc(Cn3cccn3)n2CC1 was read as Tg IFNy HTS -5.
`O=C(c1ccccc1)c1ccc(O)c(C(c2ccccc2Cl)N2CCCCC2)c1O` (stereo not drawn) gave Tg IFNy HTS -97*.
Screening CC(=O)N[C@@H](CSC/C=C(\C)CC/C=C(\C)CCC=C(C)C)C(=O)O returned Tg IFNy HTS -22.
For O=C(NCc1c(Cl)cccc1Sc1ccc(Cl)cc1)c1ccc(Cl)cc1 the results were Tg IFNy HTS -102*.
N#Cc1cccc(-c2ccc(C3[C@@H]4CN(C(=O)Nc5ccc(C(F)(F)F)cc5)C[C@H]3N4)cc2)c1 (stereo partly drawn) was read as Tg IFNy HTS -73*!.
`CCn1ccnc1CN1CCC(C2(c3ccccn3)NC(=O)NC2=O)CC1` (stereo not drawn) gave Tg IFNy HTS 185.
For COc1ccc2c(c1)CCc1c-2nc2ccccc2c1N1CCOCC1 the results were Tg IFNy HTS -98*.
`O=C(CCN1CCC(C(O)c2cccs2)CC1)N1CCc2ccccc2C1` (stereo not drawn) gave Tg IFNy HTS -1.
